Experimental data published in PubChem BioAssay (NCI).
Values joined by “and” are separate entries in the source; they are usually repeats but may differ in a detail not shown here. Equal values may be shown once. About 83,000 compounds went through this panel and 20% of them were active in at least one assay; those are over-represented in the sample as a whole.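 Negative percent growth values reflect cell death: -40 means 40% of the cells present at the start died, and -100 means all died.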 Active and inactive are the calls of the source. How the source made its calls: active means growth percent below 10; inactive means the rest.

What was measured:
Assay in all cases: NCI-60 one-dose screen, 48 h (100 = growth as untreated, 0 = no growth, -100 = all killed)
HCT-15 colon = tested on: HCT-15 colon
HT29 colon = tested on: HT29 colon
SNB-75 CNS = tested on: SNB-75 CNS
SNB-19 CNS = tested on: SNB-19 CNS
PC-3 prostate = tested on: PC-3 prostate
SK-MEL-5 melanoma = tested on: SK-MEL-5 melanoma
UACC-62 melanoma = tested on: UACC-62 melanoma
LOX IMVI melanoma = settings: 10 µM unless noted
SK-MEL-28 melanoma = tested on: SK-MEL-28 melanoma
U251 CNS = settings: 10 µM unless noted

Measured: growth

O=c1ccn2c(n1)OC1CC2OC1COC(c1ccccc1)(c1ccccc1)c1ccccc1 (configuration not stated)
inactive: HCT-15 colon; 10 µM 97% | HCT-15 colon; 100 µM 101% | HT29 colon; 10 µM 108% | HT29 colon; 100 µM 106% | SNB-75 CNS; 10 µM 107% | SNB-75 CNS; 100 µM 95.6% | SNB-19 CNS; 10 µM 111% | SNB-19 CNS; 100 µM 91.8% | PC-3 prostate; 10 µM 84.1% | PC-3 prostate; 100 µM 63.1% | SK-MEL-5 melanoma; 10 µM 100% | SK-MEL-5 melanoma; 100 µM 28.5% | UACC-62 melanoma; 10 µM 103% | UACC-62 melanoma; 100 µM 44.5% | LOX IMVI melanoma 105% | SK-MEL-28 melanoma; 10 µM 118% | SK-MEL-28 melanoma; 100 µM 74.3%

NCCCCCC(=O)O
inactive: HCT-15 colon; 10 µM unless noted 103% [middle of 4 runs] | HT29 colon; 10 µM unless noted 100% [middle of 4 runs] | SNB-75 CNS; 10 µM unless noted 93.6% [middle of 4 runs] | SNB-19 CNS; 10 µM unless noted 103% [middle of 4 runs] | U251 CNS 107% and 104% and 91.4% | PC-3 prostate; 10 µM unless noted 106% [middle of 4 runs] | SK-MEL-5 melanoma; 10 µM unless noted 108% and 109% and 110% | UACC-62 melanoma; 10 µM unless noted 112% [middle of 4 runs] | LOX IMVI melanoma 100% [middle of 4 runs] | SK-MEL-28 melanoma; 10 µM unless noted 112% and 109% and 119%

N=C(N)N1CCc2ccccc2C1
inactive: HCT-15 colon; 10 µM unless noted 109% and 103% | HT29 colon; 10 µM unless noted 102% and 105% | SNB-75 CNS; 10 µM unless noted 98% and 109% | SNB-19 CNS; 10 µM unless noted 99.9% and 103% | U251 CNS 89.2% and 98.4% | PC-3 prostate; 10 µM unless noted 89.3% and 128% | SK-MEL-5 melanoma; 10 µM unless noted 102% and 111% | UACC-62 melanoma; 10 µM unless noted 99.3% and 99% | LOX IMVI melanoma 84.3% and 113% | SK-MEL-28 melanoma; 10 µM unless noted 109%

COc1cc(NCCCCCCCNC(C)C)c2nccc(C)c2c1
inactive: HCT-15 colon; 10 µM unless noted 89.2% and 58.5% | HT29 colon; 10 µM unless noted 53.7% and 14.2% | SNB-75 CNS; 10 µM unless noted 74.4% and 61.1% | SNB-19 CNS; 10 µM unless noted 90.9% and 74.2% | U251 CNS 80.8% and 61.3% | PC-3 prostate; 10 µM unless noted 58.1% and 75.9% | SK-MEL-5 melanoma; 10 µM unless noted 84.3% and 64.8% | LOX IMVI melanoma 92.5% and 54.7% | SK-MEL-28 melanoma; 10 µM unless noted 105% and 91.4%
88.2% (inactive) and 3.49% (active): UACC-62 melanoma; 10 µM unless noted

CCOC(=O)c1ccc(C(=N)N)cc1
inactive: HCT-15 colon; 10 µM unless noted 103% | HT29 colon; 10 µM unless noted 106% | SNB-75 CNS; 10 µM unless noted 100% | SNB-19 CNS; 10 µM unless noted 113% | U251 CNS 100% | PC-3 prostate; 10 µM unless noted 89.6% | SK-MEL-5 melanoma; 10 µM unless noted 107% | UACC-62 melanoma; 10 µM unless noted 108% | LOX IMVI melanoma 97.9% | SK-MEL-28 melanoma; 10 µM unless noted 120%

Cc1cc2nc3ccc(=[N+](C)C)cc-3sc2cc1N
3.91% (active) and 19.4% (inactive): HT29 colon; 10 µM unless noted
active: HCT-15 colon; 10 µM unless noted 8.48% and 7.46% | SNB-19 CNS; 10 µM unless noted -17.2% and -4.45% | U251 CNS 1.01% and -31% | PC-3 prostate; 10 µM unless noted -1.87% and -5.43% | SK-MEL-5 melanoma; 10 µM unless noted -92.2% and -90.1% | LOX IMVI melanoma -19.1% and -29.2%
-9.76% (active) and 20.1% (inactive): SK-MEL-28 melanoma; 10 µM unless noted
-31.9% (active) and 23.3% (inactive): UACC-62 melanoma; 10 µM unless noted
inactive: SNB-75 CNS; 10 µM unless noted 88.2% and 22.1%

COC(=O)C(Cc1cn(C(C)=O)c2ccccc12)P(=O)(OC)OC (configuration not stated)
inactive: HCT-15 colon; 10 µM unless noted 103% | HT29 colon; 10 µM unless noted 108% | SNB-75 CNS; 10 µM unless noted 89.5% | SNB-19 CNS; 10 µM unless noted 104% | U251 CNS 101% | PC-3 prostate; 10 µM unless noted 88.6% | SK-MEL-5 melanoma; 10 µM unless noted 96.8% | UACC-62 melanoma; 10 µM unless noted 93.1% | LOX IMVI melanoma 92.7% | SK-MEL-28 melanoma; 10 µM unless noted 114%

CCC(C)NC(=O)c1ccccc1C (configuration not stated)
inactive: HCT-15 colon; 10 µM unless noted 96.3% | HT29 colon; 10 µM unless noted 97.4% | SNB-75 CNS; 10 µM unless noted 76.8% | SNB-19 CNS; 10 µM unless noted 97.9% | U251 CNS 102% | PC-3 prostate; 10 µM unless noted 101% | SK-MEL-5 melanoma; 10 µM unless noted 91% | UACC-62 melanoma; 10 µM unless noted 100% | LOX IMVI melanoma 95.7% | SK-MEL-28 melanoma; 10 µM unless noted 94.3%

CN(C=O)c1ccccc1
inactive: HCT-15 colon; 10 µM unless noted 95.1% | HT29 colon; 10 µM unless noted 99.9% | SNB-75 CNS; 10 µM unless noted 80.6% | SNB-19 CNS; 10 µM unless noted 102% | U251 CNS 93.5% | PC-3 prostate; 10 µM unless noted 88.4% | SK-MEL-5 melanoma; 10 µM unless noted 94.5% | UACC-62 melanoma; 10 µM unless noted 88.7% | LOX IMVI melanoma 89.5% | SK-MEL-28 melanoma; 10 µM unless noted 109%

COc1ccc(COC=O)cc1
inactive: HCT-15 colon; 10 µM unless noted 107% | HT29 colon; 10 µM unless noted 104% | SNB-75 CNS; 10 µM unless noted 102% | SNB-19 CNS; 10 µM unless noted 114% | U251 CNS 100% | PC-3 prostate; 10 µM unless noted 99.9% | SK-MEL-5 melanoma; 10 µM unless noted 104% | UACC-62 melanoma; 10 µM unless noted 104% | LOX IMVI melanoma 100% | SK-MEL-28 melanoma; 10 µM unless noted 111%

NNc1ncnc2cccc(Cl)c12
inactive: HCT-15 colon; 10 µM unless noted 97.8% | HT29 colon; 10 µM unless noted 95% | SNB-75 CNS; 10 µM unless noted 101% | SNB-19 CNS; 10 µM unless noted 103% | U251 CNS 95.4% | PC-3 prostate; 10 µM unless noted 93.3% | SK-MEL-5 melanoma; 10 µM unless noted 91% | UACC-62 melanoma; 10 µM unless noted 92% | LOX IMVI melanoma 94.6% | SK-MEL-28 melanoma; 10 µM unless noted 103%
